Whole data set: some 33,000 sequences, median “E-score (-0.5 to 0.5)” near -0.012, cut for the highest 2% near 0.27. Many of the other results were omitted from the sample, so the highest values are more common in it than they were.

For the test, the target named is T1, Vhr1 (UniProt P40522).
T1 sequence: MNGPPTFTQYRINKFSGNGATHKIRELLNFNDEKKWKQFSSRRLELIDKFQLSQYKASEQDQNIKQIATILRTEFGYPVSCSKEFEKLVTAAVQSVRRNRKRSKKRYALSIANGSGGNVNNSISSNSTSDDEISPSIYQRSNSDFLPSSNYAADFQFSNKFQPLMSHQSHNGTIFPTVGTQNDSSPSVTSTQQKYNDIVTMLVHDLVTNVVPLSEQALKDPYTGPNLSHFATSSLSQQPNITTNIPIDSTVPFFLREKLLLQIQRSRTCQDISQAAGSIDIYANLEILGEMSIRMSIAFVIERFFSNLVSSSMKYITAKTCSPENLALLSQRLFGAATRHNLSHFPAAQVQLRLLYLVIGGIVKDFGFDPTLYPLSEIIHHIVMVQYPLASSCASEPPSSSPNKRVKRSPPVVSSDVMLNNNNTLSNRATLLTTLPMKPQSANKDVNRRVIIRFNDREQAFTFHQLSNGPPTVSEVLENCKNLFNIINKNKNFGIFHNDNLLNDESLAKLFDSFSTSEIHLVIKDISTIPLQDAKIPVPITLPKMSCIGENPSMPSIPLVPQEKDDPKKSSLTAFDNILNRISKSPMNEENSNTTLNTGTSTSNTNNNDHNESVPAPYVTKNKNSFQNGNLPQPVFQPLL
Description: PBM E-score (8-mer binding enrichment) (E-score (-0.5 to 0.5)); higher = stronger / more preferred TF binding. The following applies: protein concentration: 200 nM; construct: GST-full length. As for the experimental part:
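Universal 'all 10-mer' protein binding microarrays (Agilent AMADID 015681) probed with GST-tagged S. cerevisiae TFs (full-length or DBD) made by in vitro transcription/translation (PURExpress), about 100-200 nM. Bound TF was detected with fluorescent anti-GST. Each ungapped 8-mer (which stands for itself and its reverse complement) is scored by the PBM enrichment score (E-score), a modified Wilcoxon-Mann-Whitney statistic from -0.5 to +0.5, computed with the Universal PBM Analysis Suite. Scale: above 0.35 generally sequence-specific binding.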
For the sequence ACTTCTAT, the “PBM E-score” value stood at -0.0176. The result for CGTCGGCA reads 0.044; that for CCCTTCTA, -0.218; that for AAATGAAT, -0.0848.

Turning to CACTCACG, the “PBM E-score” value is 0.238.

Consider AGCCAGTA, for which the “PBM E-score” value came to 0.133. The result for CGGAACCA reads 0.343; that for CGTACTAA, 0.153. Under GATCAACA stands -0.0766; under CAGAGTTC, -0.0458. The result for AACACACT reads 0.205; that for GGACTAAC, -0.00735. In the case of ACCCCTGA, the “PBM E-score” value amounted to 0.143.

GCCCCTCA: the “PBM E-score” value was -0.0991. Under AGAGTCTG stands -0.106; under GTAATCAC, 0.198; under AGCTGTAC, 0.016.

With ACAGTCAT, the “PBM E-score” value turned out to be 0.318. The result for GGGAATGA reads 0.169; that for CGTAATGA, 0.0462; that for TGATTCAA, 0.326. The result for CCCCCACC reads -0.341; that for GACGACTC, 0.358; that for GAAACACA, 0.0985. Consider AATCACGT, for which the “PBM E-score” value turned out to be 0.225. Turning to GGGATGAC, the “PBM E-score” value came out at 0.323.

For the sequence AACCAATG, the “PBM E-score” value turned out to be 0.209.

On to ATGTCATC, for which the “PBM E-score” value was 0.0412. On to CTACTATA, for which the “PBM E-score” value was 0.168. As to CTATGGCA, the “PBM E-score” value turned out to be -0.132. The result for ATAATACA reads 0.277; that for CCGCGCGA, 0.22; that for ACTGCCCC, -0.0425. The result for GTGCGCGA reads 0.0151; that for CCCGCCAC, 0.321. Turning to GCAGAACA, the “PBM E-score” value worked out at 0.091. With TCGCGCAA, the “PBM E-score” value turned out to be 0.0709.

With GGTCGACC, the “PBM E-score” value came out at 0.32.

For the sequence GGTAATGA, the “PBM E-score” value amounted to 0.023. The result for GATGATTA reads 0.337; that for CAGGGGCC, -0.184. Under AAGTCGCC stands -0.0133; under CTATGAAC, 0.107. Consider GAGTGTTA, for which the “PBM E-score” value is 0.00822. The result for GGAAACGA reads 0.0811; that for CCACACCA, 0.141. Take AGTGTGAT: the “PBM E-score” value is 0.296. The result for GAGTATGA reads 0.228. For the sequence ACACTCAG, the “PBM E-score” value was -0.0414. On to CTAGAAAC, for which the “PBM E-score” value was -0.252. For ATTCACAG, the “PBM E-score” value was -0.0154. Turning to CTGATTAA, the “PBM E-score” value is 0.191.

CATCATAG: the “PBM E-score” value came to 0.266. For CTCATCAC, the “PBM E-score” value is 0.0121. Take CATCATGC: the “PBM E-score” value is 0.201.

Take ACTGATTC: the “PBM E-score” value turned out to be 0.283. Under ATTACTCC stands 0.0722; under GAAACTTA, -0.0802.

On to CTAGTCAC, for which the “PBM E-score” value worked out at 0.34. Under CGAGATTA stands 0.0687. On to ACAGAGTC, for which the “PBM E-score” value came to 0.296. Regarding AGCGCACA, the “PBM E-score” value was 0.00461. The result for AAACCACG reads -0.079. For ACCACCCA, the “PBM E-score” value was 0.192.

With AGTTGGAT, the “PBM E-score” value is 0.127. The result for AGAGCACG reads 0.00968; that for TAGTTAAA, 0.0419; that for CTGTCATA, 0.0334. Consider GACTCCAC, for which the “PBM E-score” value worked out at 0.346. For the sequence TATAGTCA, the “PBM E-score” value was 0.318. ATTACTGC: the “PBM E-score” value is 0.206.

As for AGTAGTAA, the “PBM E-score” value is 0.0586. Under CTGGTAGA stands 0.0523; under AACGCTAC, -0.205. The result for GCGAGTCC reads 0.22; that for TATCATGA, 0.189; that for ACAGTTGG, -0.02. On to TAGAGTGA, for which the “PBM E-score” value was -0.0169. In the case of AGTATATG, the “PBM E-score” value is 0.239. For the sequence ACTACTAT, the “PBM E-score” value turned out to be 0.325. Under TGAGTCCA stands 0.3; under AGGACTGC, -0.19.

In the case of AGCGAGTC, the “PBM E-score” value was determined as 0.275. For CCGACTTA, the “PBM E-score” value was -0.0517. In the case of GGCGCGAA, the “PBM E-score” value worked out at 0.0599.

Consider CCCGATGC, for which the “PBM E-score” value is -0.18. Regarding ATATCATA, the “PBM E-score” value turned out to be 0.216. Under ACTACCAA stands 0.163; under CATCTGGA, 0.0944; under CACAGCCG, 0.281. Consider GACCCGCC, for which the “PBM E-score” value is 0.322. Under GGACTACA stands 0.146. The result for CATGTTGA reads 0.278; that for CCATATCG, 0.245. The result for ATTAACTG reads 0.224; that for ATGATACA, 0.289; that for AACCTCTC, -0.172. With AACTGCTG, the “PBM E-score” value turned out to be -0.0272.

Turning to GCCCATGA, the “PBM E-score” value is 0.262.

Regarding CGTGACTA, the “PBM E-score” value was determined as 0.419. Under ACCCGCGA stands 0.144; under CATCACCA, 0.167. As to AGGAGTCC, the “PBM E-score” value was 0.165. The result for CTGATTCA reads 0.341.

In the case of ACTCTACA, the “PBM E-score” value is 0.0564.

With CCAGGCAA, the “PBM E-score” value turned out to be -0.034. In the case of GCTCTCAA, the “PBM E-score” value worked out at -0.0323. Under CACCCACG stands 0.249; under CCTTGCGA, -0.0209; under AGGAGTTG, -0.00747.

The record behind these values is the supplement of paper PMC3334620.
